A short description of test [1]: Viability qHTS for spleen associated tyrosine kinase inhibitor (SYKi) naive MV4-11 cells (AID 1963823). Further: nearly all actives have a fitted effect of over 40% in size. In a few lines: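 Seeding of 500 SYKi-naive MV4-11 cells per well onto pre-dispensed compounds preceded a 72 hr incubation at 37 C. Luminescent CellTiter-Glo signal, read after 10 min at room temperature, reflected viable cells.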
On the technique in general: Quantitative high-throughput screening tests each substance at several concentrations.

The nature of test [2]: Viability qHTS for spleen associated tyrosine kinase inhibitor (SYKi) drug resistant MV4-11 cells (AID 1963824). Further: nearly all actives have a fitted effect of over 35% in size. In a few lines:
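CellTiter-Glo luminescence, read 10 min after reagent addition, reports viability after a 72 hr compound exposure. Cells are an MV4-11 line made resistant to SYK inhibition, seeded at 500 per well onto compound-containing plates.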

Records with an inconclusive call do not appear. Unmarked numbers belong to inactive results. Active and inactive are the calls of the source. The call rests on the fitted dose curve; in most records, active means well fitted cell-killing curve with a large enough effect; inconclusive means small, poorly fitted or top-dose-only effect, or effect the other way; inactive means no such curve, though single readings can be large or run the other way.

This passage reports Potency, viability (% of control) and viability, % of control results from PubChem BioAssay (NCATS).
Potency means the concentration at half of the fitted maximal effect.

Turning to `Cc1ccc(C2(COC(=O)C(C)C)CO2)c(OC(=O)C(C)C)c1` (stereo not drawn), the Potency in test [1] is 1.8 µM (active); in test [2], 2.02 µM (active).
Take `CC(C)CCC1(O)C(=O)C(C)(C)C(O[C@@H]2O[C@H](CO)[C@@H](O)[C@H](O)[C@H]2O)C(C)(C)C1O` (stereo partly drawn): the Potency result in test [1] and in test [2] was “inactive” in each case.
In the case of `CC(C)C1(O)C=C2C(=O)CC3C(C)(C(=O)O)CCCC3(C)C2CC1` (stereo not drawn), the Potency entry in test [1] and in test [2] was “inactive” in each case.
With `C=CC1C(O[C@@H]2O[C@H](CO)[C@@H](O)[C@H](O)[C@H]2O)OC=C(C(=O)OC)C1CC(=O)O` (stereo partly drawn), the Potency result in test [1] and in test [2] was “inactive” each time.
As for `CC(C)CCNC(=O)[C@H](CC(C)C)NC(=O)[C@H]1O[C@@H]1C(=O)O`, the Potency entry in test [1] and in test [2] was “inactive” in each case.
Consider `C=C(C(=O)O)[C@@H]1CC[C@@]2(C)CC[C@@H](O)C(=C)C2C1` (stereo partly drawn), for which the Potency entry in test [1] and in test [2] was “inactive” throughout.
For the molecule `CC1(C(=O)Nc2ccc(F)nc2)CCCN1c1nc(Nc2cc(C3CC3)[nH]n2)c2cccn2n1` (stereo not drawn), the Potency in test [1] is 1.46 µM (active); in test [2], 1.64 µM (active).
Take `CC1CCC2(C=O)C(CO)=CCCC2C1(C)CC(=O)O` (stereo not drawn): the Potency entry in test [1] and in test [2] was “inactive” throughout.
`CC(C)(F)CC(NC(c1ccc(-c2ccc(S(C)(=O)=O)cc2)cc1)C(F)(F)F)C(=O)NC1(C#N)CC1` (stereo not drawn): the Potency entry in test [1] was “inactive”. In addition, the Potency in test [2] was 3.66 µM (active).
The like results for `COc1cc2c(Nc3cc(F)c(Cl)c(Cl)c3)ncnc2cc1OCC1CCCN(C)CCC1` were, in that order, 1.16 µM (active) and 2.59 µM (active).
The like results for `CC(NC(=O)c1ccccc1N)C(=O)O` (stereo not drawn) were, in that order, “inactive” and “inactive”.
The like results for `CCN1CCN(Cc2ccc(-c3cc4c(NC(C)c5ccccc5)ncnc4[nH]3)cc2)CC1` (stereo not drawn) were, in that order, 0.92 µM (active) and 1.3 µM (active).
For `C=C[C@@](C)(O)CC/C=C(\C)C(=O)O[C@@H]1[C@@H]2O[C@]2(C)[C@H]2[C@H](O[C@@H]3O[C@H](CO)[C@@H](O)[C@H](O)[C@H]3O)OC=C[C@@]12O`, the Potency entry in test [1] and in test [2] was “inactive” throughout.
Regarding `COc1cc(C2Oc3c(OC)cc(/C=C/C(=O)OC4CC(O)(C(=O)O)CC(O)C4O)cc3C2CO)ccc1O` (stereo not drawn), the Potency result in test [1] and in test [2] was “inactive” in each case.
With `CC(=O)O[C@@H]1[C@@H](OC(=O)/C=C/c2ccccc2)[C@@H](OC(C)=O)[C@H](O[C@H]2[C@@H]3C=CO[C@@H](O[C@@H]4O[C@H](CO)[C@@H](O)[C@H](O)[C@H]4O)[C@@H]3[C@@]3(CO)O[C@@H]23)O[C@H]1C`, the Potency entry in test [1] and in test [2] was “inactive” each time.
As to `C=C1OC2CC(C(=O)O)C=CC2NC1=O` (stereo not drawn), in test [1], the Potency entry was “inactive”. In addition, in test [2], the Potency was 2.91 µM (active).
For `COc1ccc2[nH]c3c(c2c1)CCN[C@]31CS[C@@H]2c3c(OC(C)=O)c(C)c4c(c3[C@H](COC1=O)N1[C@@H]2[C@H]2c3c(cc(C)c(OC)c3O)C[C@@H]([C@@H]1O)N2C)OCO4`, the Potency is 0.0015 µM (active) in test [1] and 0.0011 µM (active) in test [2].
The like results for `CC(NCCC(c1ccccc1)c1ccccc1)c1ccccc1` (stereo not drawn) were, in that order, 13.3 µM (active) and 10.6 µM (active).
In the same order, the values of `CC1C(=O)OCC2=CC[N+]3([O-])CCC(OC(=O)C(C)(O)C1(C)O)C23` (stereo not drawn) are “inactive” and “inactive”.
In the same order, the values of `CCN1/C(=C/C(C)=O)Sc2ccc(OC(C)=O)cc21` are 7.31 µM (active) and 10.3 µM (active).
`C[C@@H]1O[C@@H](O[C@H]2[C@H](O)[C@@H](O)[C@H](OC3CCC4(C)C5CCC(C)(C(CO)OC6OC(CO)C(O)C(O)C6O)CC5=CCC4C3(C)C)O[C@@H]2CO)[C@H](O)[C@H](O)[C@H]1O` (stereo partly drawn): the Potency result in test [1] and in test [2] was “inactive” in each case.
For the molecule `CN(Cc1ccc(C(C)(C)C)cc1)Cc1cccc2ccccc12`, the Potency entry in test [1] and in test [2] was “inactive” throughout.
As to `CNc1cc2c(Nc3cccc(Br)c3)ncnc2cn1`, the values for the Potency in test [1] and in test [2] were 18.4 µM (active) and 23.1 µM (active), respectively.
The like results for `COC(=O)C12C(=O)C(C)=C(O)C1(C)C(C)=CC1C34CCC(OC3=O)C(C)(C)C4CCC12C` (stereo not drawn) were, in that order, “inactive” and “inactive”.
Turning to `CC1(C)CC[C@]2(C(=O)OC3OC(CO)C(O)C(O)C3O)CC[C@]3(C)C(=CCC4[C@@]5(C)CC[C@H](OC6OC(C(=O)O)C(O)C(OC7OC(CO)C(O)C(O)C7O)C6O)C(C)(C)C5CC[C@]43C)C2C1` (stereo partly drawn), in test [1], the viability (% of control) is 77.3% [at 9.25 µM]. Moreover, the viability, % of control in test [2] is 96.9% [at 9.25 µM].
As for `O=C(NC1CCN(CCCCC2(C(=O)NCC(F)(F)F)c3ccccc3-c3ccccc32)CC1)c1ccccc1-c1ccc(C(F)(F)F)cc1`, the Potency in test [1] and in test [2] was 2.59 µM (active) in each case.
Turning to `C/C=C(\C)C(=O)OCC1OC(OC2OC(COC(=O)/C(C)=C/C)C(OC3OC(CO)C(OC(=O)/C(C)=C/C)C(OC(=O)/C(C)=C/C)C3O)C(O)C2O)C(O)C(O)C1OC1OC(CO)C(OC(=O)/C(C)=C/C)C(OC(=O)/C(C)=C/C)C1O` (stereo not drawn), the viability (% of control) in test [1] was 65% [at 9.25 µM]. Also, the viability, % of control in test [2] was 58.7% [at 9.25 µM].
`COC(=O)c1ccc(OC)cc1O[C@@H]1O[C@H](CO[C@@H]2OC[C@@H](O)[C@H](O)[C@H]2O)[C@@H](O)[C@H](O)[C@H]1O`: the Potency entry in test [1] and in test [2] was “inactive” in each case.
`CN(C)CC(=O)Nc1ccc2[nH]c(=O)c3ccccc3c2c1`: the Potency in test [1] and in test [2] was 20.6 µM (active) throughout.
